# Laboratory results reported in the supplement of paper PMC4962491.
# ± gives the standard deviation of the averaged measurements.
# Tested on: FaDu
# Assay: mitochondrial oxygen consumption rate normalised to cell number, Z score vs plate DMSO wells; higher = higher oxygen consumption (negative = OCR reduction)
# Conditions: treatment time 24 h, assay medium: 5 mM glucose, 5 mM pyruvate, 4 mM glutamine
# Method: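 Secondary screen: FaDu cells were incubated 24 h with the top 130 primary hits at 0.08, 0.4, 2 or 10 uM. Mitochondrial-specific OCR (basal minus antimycin A) was measured on a Seahorse XF96 in medium with 5 mM glucose, 5 mM pyruvate and 4 mM glutamine and normalised to Hoechst cell number. OCR score = (OCR - mean of plate DMSO wells) / SD of plate DMSO wells. Three repeats.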
# 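Further: compound exposure in DMEM (4 mM L-glutamine, 5 mM glucose), antimycin A injected at 2 µM after the basal reading and its residual OCR subtracted from basal.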
SMILES,mitochondrial oxygen consumption rate normalised (0.08 µM),mitochondrial oxygen consumption rate normalised (0.4 µM),mitochondrial oxygen consumption rate normalised (2 µM),mitochondrial oxygen consumption rate normalised (10 µM)
CC(C)NCC(O)COc1ccc(CC(N)=O)cc1 (stereo not drawn),0.23 ± 1.7,0.806 ± 0.77,0.178 ± 1,-0.73 ± 1.5
COc1cccc2c1C(=O)c1c(O)c3c(c(O)c1C2=O)C[C@@](O)(C(=O)CO)C[C@@H]3O[C@H]1C[C@H](N)[C@@H](O)[C@H](C)O1,-0.0709 ± 0.37,1.4 ± 1,1.18 ± 1.4,1.58 ± 2.4
CN1[C@@H]2CC[C@H]1C[C@@H](OC(=O)c1c[nH]c3ccccc13)C2,0.168 ± 1.4,1.48 ± 0.79,-0.138 ± 1.6,-1.06 ± 2.5
CC(=O)O[C@H]1C[C@@]2(C)[C@@H](C[C@@H](O)[C@H]3[C@@]4(C)CC[C@@H](O)[C@@H](C)[C@@H]4CC[C@@]32C)/C1=C(\CCC=C(C)C)C(=O)O,0.246 ± 2.1,-0.851 ± 1.9,0.0549 ± 0.78,-0.138 ± 1.1
COc1cc([C@@H]2c3cc4c(cc3[C@@H](O[C@@H]3O[C@@H]5CO[C@@H](c6cccs6)O[C@H]5[C@H](O)[C@H]3O)[C@H]3COC(=O)[C@H]23)OCO4)cc(OC)c1O [Teniposide],0.487 ± 1.3,0.0174 ± 0.54,,
CCN(CC)C(=O)c1cccnc1,0.606 ± 0.97,-0.942 ± 0.098,-1.02 ± 1.1,-1.48 ± 0.69
CCN(CC)CCOC(=O)C(c1ccccc1)C1CCCCC1 (stereo not drawn),0.349 ± 1.2,1.06 ± 1,1.23 ± 0.9,1.37 ± 1.6
N=C(N)NC(=N)NCCc1ccccc1,0.684 ± 1.6,0.605 ± 0.9,-0.479 ± 0.84,-5.11 ± 1.6
Cc1cc(C2CCCCC2)n(O)c(=O)c1,-0.736 ± 1.4,1.35 ± 1,-3.51 ± 0.86,-3.81 ± 1.9
O=C(O[C@H]1CN2CCC1CC2)N1CCc2ccccc2[C@@H]1c1ccccc1,1.08 ± 2.1,0.729 ± 0.44,0.566 ± 1.2,-0.974 ± 1.9
